Measured values published in ChEMBL document CHEMBL3988442, “University of Dundee, Small-Polar-MMV Screening Library” (2021).

Each compound was assayed against T1, Tyrosyl-tRNA synthetase, putative (Trypanosoma cruzi (strain CL Brener)) (UniProt Q4DSP6) (assay: Trypanosoma cruzi tyrosyl tRNA synthetase (TcYRS) _High Tyrosine SOP). Details: 30 µM.
T1 sequence (whole entry): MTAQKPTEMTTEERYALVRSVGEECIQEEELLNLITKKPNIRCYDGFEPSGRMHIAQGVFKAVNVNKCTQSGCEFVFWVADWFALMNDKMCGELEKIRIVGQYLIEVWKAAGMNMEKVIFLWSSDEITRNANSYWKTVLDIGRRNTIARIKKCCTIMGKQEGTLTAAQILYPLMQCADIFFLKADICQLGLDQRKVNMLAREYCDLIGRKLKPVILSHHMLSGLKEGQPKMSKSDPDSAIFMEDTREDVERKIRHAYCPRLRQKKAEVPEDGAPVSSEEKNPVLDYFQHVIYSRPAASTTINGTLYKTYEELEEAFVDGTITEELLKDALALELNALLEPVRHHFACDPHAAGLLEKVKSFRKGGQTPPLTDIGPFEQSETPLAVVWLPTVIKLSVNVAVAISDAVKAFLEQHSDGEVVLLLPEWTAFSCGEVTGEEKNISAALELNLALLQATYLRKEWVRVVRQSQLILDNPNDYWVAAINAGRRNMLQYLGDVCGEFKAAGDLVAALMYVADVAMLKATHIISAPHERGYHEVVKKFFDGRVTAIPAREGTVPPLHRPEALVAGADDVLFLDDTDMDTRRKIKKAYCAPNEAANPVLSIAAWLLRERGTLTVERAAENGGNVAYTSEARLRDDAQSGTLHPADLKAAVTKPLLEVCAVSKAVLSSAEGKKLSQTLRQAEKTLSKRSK
Assay type: functional
Design: scale not given: in the data most compounds retested in dose-response had high values

Compound | Percent Effect [%]
Cc1csc(N2CCCN(C(=O)c3c(C)oc(C)c3C)CC2)n1 | 7.89
CCc1nnc(CN2CCCC(c3cc(C(F)(F)F)[nH]n3)C2)o1 (centres undefined) | 1.58
Cc1cnn(CC2CCCCN2C(=O)c2cc(Cl)c[nH]2)c1 (centres undefined) | 5.88
COC(=O)C1CCN(C(=O)c2ccc(C)c(NS(C)(=O)=O)c2)CC1 | 1.6
c1cc(-c2noc(CN3CCn4c(nnc4C4CC4)C3)n2)co1 | 7.18
CN(CC(=O)Nc1ccc(Br)cn1)C(=O)Cc1ccc(O)cc1 | 3.68
CCc1ncc2c(n1)CN(CC(=O)Nc1nnc(C)s1)CC2 | 6.84
COCCN1CCN(Cc2ccc(F)c(C)c2)[C@H]2CS(=O)(=O)C[C@H]21 | 7.98
CNC(=O)N1C[C@H]2C[C@H](C(=O)Nc3ccccc3)[C@@H](C1)O2 | 4.74
Cc1cccc(CN2C(=O)CCC23CCN(c2ncc(F)cn2)CC3)n1 | 11.6
N#Cc1cccc(S(=O)(=O)NC(=O)COc2ccc3c(c2)CCC3)c1 | 0.478
O=C(Cn1cc(-c2ccccc2)ncc1=O)Nc1ccncc1 | 6.92
O=C(N1CCCC1)N1CCC2(CCCN(CCOc3ccccc3)C2)C1 (centres undefined) | 1.93
CNc1cncc(C2CCCN2Cc2c[nH]cn2)n1 (centres undefined) | 5.29
CO[C@@H]1CCN(C(=O)c2ccccn2)[C@H]1Cc1ccccc1 | 8.7
CC1(C)OCC(CNC(=O)c2cnn(-c3cc(Cl)ccc3Cl)c2N)O1 (centres undefined) | 0
CN(C)c1ccc(NC(=O)NCc2ccccn2)cn1 | 5.88
Cc1cnn(CC2CCCN2CC(=O)Nc2cc(C(C)(C)C)no2)c1 (centres undefined) | 7.84
Cn1cc(C(=O)N2CCC(Cc3nccs3)CC2)cn1 | 4.23
